Laboratory results: the antibiotic and cytotoxicity screens of Wong et al. (2023)
Out of some 39,000 compounds screened, about 3,300 (8.5%) were called active. The sample holds actives, similar compounds and a random draw of the others, so the mix is not that of the screen.

What follows are compounds tested on HepG2 (assay: cytotoxicity call (relative viability < 0.9)). Conditions: 10 µM.

Row | Structure (SMILES) | cytotoxicity call
1 | C[C@@H]1CN([C@@H](C)CO)C(=O)c2cc(NC(=O)Nc3ccc(C(F)(F)F)cc3)ccc2O[C@@H](C)CCCCO[C@@H]1CN(C)C(=O)CCCN(C)C | inactive
2 | C[n+]1ccc(CCCO)cc1 | inactive
3 | C[C@H](CO)N1C[C@H](C)[C@@H](CN(C)S(=O)(=O)c2cccs2)Oc2ccc(NS(=O)(=O)c3cccs3)cc2CC1=O | active
4 | COc1ccc(CN(C)C[C@@H]2Oc3ccc(NC(=O)Nc4cccc5ccccc45)cc3C(=O)N([C@@H](C)CO)C[C@H]2C)cc1 | inactive
5 | CO[C@H]1CN(C)C(=O)c2cc(NC(=O)C3CC3)ccc2OC[C@H](C)N(C(=O)CN2CCOCC2)C[C@H]1C | inactive
6 | C[C@H](CO)N1C[C@H](C)[C@H](CN(C)Cc2ccc(C(F)(F)F)cc2)Oc2c(NC(=O)Nc3ccc4c(c3)OCO4)cccc2C1=O | inactive
7 | COc1ccc(S(=O)(=O)N(C)C[C@@H]2Oc3c(NC(=O)c4ccncc4)cccc3C(=O)N([C@@H](C)CO)C[C@@H]2C)cc1 | inactive
8 | Cc1ccc(Cn2c3ccccc3c3ccccc32)cc1 | inactive
9 | COc1cc(C(=O)NCc2ccc(OCCN(C)C)cc2)cc(OC)c1OC.Cl | inactive
10 | C[C@@H]1CN([C@H](C)CO)C(=O)c2ccccc2-c2ccccc2CO[C@@H]1CN(C)C(=O)Nc1ccc(-c2ccccc2)cc1 | inactive
11 | CCS(=O)(=O)NCC[C@H]1CC[C@H](NS(=O)(=O)c2cccc(F)c2)[C@@H](CO)O1 | inactive
12 | C[C@H]1CN([C@@H](C)CO)C(=O)c2cc(NS(=O)(=O)c3cn(C)cn3)ccc2O[C@@H]1CN(C)S(C)(=O)=O | inactive
13 | C[C@H]1CN([C@@H](C)CO)C(=O)c2cc(NC(=O)NC3CCCCC3)ccc2O[C@H]1CN(C)Cc1ccc(Oc2ccccc2)cc1 | inactive
14 | O=C1CC[C@H](C(=O)N2CCCCC2)N1 | inactive
15 | COc1ccc(CN(C)C[C@H]2Oc3c(NC(=O)Nc4cccc5ccccc45)cccc3C(=O)N([C@H](C)CO)C[C@H]2C)cc1 | inactive
16 | C[C@H]1CN([C@@H](C)CO)C(=O)Cc2cc(NC(=O)Nc3cccc4ccccc34)ccc2O[C@H]1CN(C)S(=O)(=O)c1ccc(F)cc1 | inactive
17 | Cc1noc(C)c1NC(=O)N[C@@H]1C=C[C@@H](CC(=O)N2CCN(C)CC2)O[C@H]1CO | inactive
18 | COc1cc2c(cc1OC)-c1c(oc3c4c(ccc3c1=O)OC(C)(C)C=C4)CO2 | active
19 | COc1ccc([C@H]([C@@H](O)Cc2ccccc2)N(C[C@H](/C=C/c2ccccc2)CC(=O)N(C)C)[C@@H](Cc2ccccc2)C(OC)OC)cc1 | active
20 | C[C@H](CO)N1C[C@H](C)[C@@H](CN(C)Cc2ccc3c(c2)OCO3)Oc2ccc(NC(=O)Nc3ccc(C(F)(F)F)cc3)cc2CC1=O | active

Row | Structure (SMILES) | cytotoxicity call
21 | C[C@@H]1CCCCO[C@@H](CN(C)C(=O)c2ccccc2)[C@H](C)CN([C@@H](C)CO)C(=O)c2cc(NC(=O)Nc3ccccc3)ccc2O1 | inactive
22 | C[C@@H]1CN([C@H](C)CO)C(=O)c2cc(NC(=O)C3CC3)ccc2O[C@@H]1CN(C)Cc1ccc(Oc2ccccc2)cc1 | inactive
23 | O=C(C[C@@H]1CC[C@H]2[C@@H](COC[C@H](O)CN2S(=O)(=O)c2ccccc2F)O1)NCc1ccccc1Cl | inactive
24 | CN1C2CCC1CC(OC(c1ccccc1)c1ccccc1)C2.CS(=O)(=O)O (centres undefined) | active
25 | COc1ccc(CN(C)C[C@@H]2Oc3ccc(NC(=O)C4CC4)cc3CC(=O)N([C@@H](C)CO)C[C@H]2C)cc1 | inactive
26 | C[C@@H]1CCCCO[C@@H](CN(C)Cc2ccc(C(=O)O)cc2)[C@@H](C)CN([C@H](C)CO)C(=O)c2cc(NC(=O)Nc3cccc4ccccc34)ccc2O1 | inactive
27 | C[C@H]1CN([C@@H](C)CO)C(=O)Cc2cc(NC(=O)Cc3cn(C)c4ccccc34)ccc2O[C@@H]1CN(C)Cc1ccc(Oc2ccccc2)cc1 | inactive
28 | C[C@@H]1CN([C@@H](C)CO)C(=O)c2cc(NC(=O)Nc3ccc(C(F)(F)F)cc3)ccc2O[C@@H](C)CCCCO[C@@H]1CN(C)CC1CCCCC1 | active
29 | C=C1CCC=C(C)CCC2C1CC2(C)C.O (single isomer, unassigned; (-)) [(-)E-CARYOPHYLLENE hydrate ] | inactive
30 | C=CCC[C@H](Cc1ccc(F)cc1)C(=O)O[C@H](CNC(=O)[C@H](CC=C)CC(=O)N(CCO)Cc1ccccc1)c1ccccc1 | inactive
31 | C[C@@H]1CN([C@H](C)CO)C(=O)c2cccc(NS(=O)(=O)c3cccs3)c2O[C@H]1CN(C)S(=O)(=O)c1ccccc1 | inactive
32 | COc1ccccc1N1CCN(CC(O)COc2cccc3ccccc23)CC1 (centres undefined) | active
33 | COc1ccc(NC(=O)Nc2ccc3c(c2)C(=O)N([C@H](C)CO)C[C@@H](C)[C@@H](CN(C)Cc2ccc4c(c2)OCO4)OCCCC[C@@H](C)O3)cc1 | active
34 | C[C@H](CO)N1C[C@H](C)[C@H](CN(C)Cc2ccc(Cl)c(Cl)c2)Oc2ccc(NC(=O)Nc3ccc(F)cc3)cc2CC1=O | active
35 | O=C(C[C@H]1C[C@@H]2c3cc(NC(=O)c4ccc5c(c4)OCO5)ccc3O[C@@H]2[C@H](CO)O1)NCc1ccc(Oc2ccccc2)cc1 | inactive
36 | COc1ccc(NC(=O)N(C)C[C@H]2OCCCC[C@H](C)Oc3ccc(NC(=O)CCC(F)(F)F)cc3C(=O)N([C@H](C)CO)C[C@@H]2C)cc1 | inactive
37 | O=C(C[C@@H]1CC[C@H]2[C@@H](COC[C@H](O)CN2S(=O)(=O)c2cccc(F)c2)O1)NCc1ccc(Cl)c(Cl)c1 | inactive
38 | COc1cc2c(cc1OC)CN(CCc1ccc(NC(=O)c3cc(OC)c(OC)cc3NC(=O)c3cnc4ccccc4c3)cc1)CC2 | active
39 | C[C@H](CO)N1C[C@H](C)[C@H](CN(C)S(=O)(=O)c2ccc(Cl)cc2)Oc2ccc(NC(=O)CCN3CCOCC3)cc2C1=O | inactive
